In PubChem BioAssay (Tox21):
Values without a mark were called inactive. The source made the active and inactive calls. The call rests on the fitted dose curve; in most records, active means well fitted curve in the direction sought with a large enough effect in the repeat runs; inconclusive means weak or mixed curves; inactive means flat fitted curve, though single readings scatter.

Assay: qHTS assay to test for compound auto fluorescence at 460 nm (blue) in HEK293 cells (AID 720678)
Conditions: blue autofluorescence 405/460 nm; series mostly up to 91.3 µM; fluorescence, % of triamterene: at the top concentration
Excerpt: National Center for Advancing Translational Sciences [NCATS]
NIH Chemical Genomics Center [NCGC]
U.S. Environmental Protection Agency [EPA]
National Institutes of Environmental Health Sciences [NIEHS]
National Toxicology Program [NTP]
U.S. Food and Drug Administration [FDA]
Compound auto fluorescence often interferes with screening of the compound library against various biological targets and signaling pathways. Some of these compounds may have fluorophoric properties. Such properties may interfere with the assay outputs resulting in false positives and/or negatives. To decrease such complications and ensure the compound activities are relevant in terms of biological response, the Tox21 10K compound library was screened for auto fluorescence.
From the fluorophores used as reporter signals in our screening assays, the auto fluorescence equivalencies of compounds against three fluorophores have been evaluated: Triamterene, Fluorescein and Rose Bengal sodium for blue, green and red fluorescence, respectively. The fluorescence intensities were measured using Excitation/Emission wavelengths at 405/460nm, 485/535nm and 540/590nm for blue, green and red labels, respectively. This assay includes the blue fluorescence data.
Tox21 Assay Protocol Summary:
2,000 HEK293 cells in 5 uL of culture medium containing 10% dialyzed FBS per well were dispensed into black wall/clear bottom 1536-well plates using a Multidrop Combi Dispenser (Thermo Scientific). The assay plates were incubated for 4-5 hr at 37C to allow cell attachment to the well bottom, followed by the transfer of 23 nL compound or DMSO vehicle by a pintool work station (Kalypsys, San Diego, CA). After the assay plates were incubated overnight at 37C and 5% CO2, fluorescence intensities in the assay plates were measured by an Envision (PerkinElmer, Shelton, CT) plate reader using three labels for measuring blue, green and red fluorescence at […] 460, 535 and 590nm respectively.
On the % scale 0 is the no-effect control and ±100 the full control effect.

| SMILES | fluorescence, % of triamterene | Potency |
| --- | --- | --- |
| CCCCCCCCCC(=O)OCC | 0.17% | – |
| Cn1c(=O)c2c(ncn2CC(O)CO)n(C)c1=O (stereo not given) | -0.206% [at 18.6 µM] | – |
| N#Cc1c(F)cccc1F | -0.0068% | – |
| Cc1cccc(C(C)(C)C)c1O | -0.0269% | – |
| COc1cc(C(C)(C)C)c(O)c(C(C)(C)C)c1 | 0.0259% | – |
| O=C(O)Cc1sc(-c2ccccc2)nc1-c1ccc(Cl)cc1 | – | inactive |
| CC(=O)OC/C=C/c1ccccc1 | 0.0433% | – |
| O=C(NS(=O)(=O)/C=C/c1cccs1)c1ccc(F)cc1Br | -0.173% | – |
| CC(C)(C)c1cc(O)c(C(C)(C)C)cc1O | 0.0761% | – |
| CC(=O)SCc1ccco1 | 0.137% | – |
| O=c1[nH]cnc2ccccc12 | -0.189% [at 95.7 µM] | – |
| O=C=NC1CCC(CC2CCC(N=C=O)CC2)CC1 (stereo not given) | -0.0369% | – |
| CCCCCCOC(=O)CCC | -0.0212% | – |
| CCCCc1cc2ccccc2c(OCCN(C)C)n1 | 0.0451% [at 18.6 µM] | – |
| CCCCCCCCCCCCCCCCCBr | 0.159% [at 18.6 µM] | – |
| CC(C)(C)c1cc(CCC(=O)OCC(COC(=O)CCc2cc(C(C)(C)C)c(O)c(C(C)(C)C)c2)(COC(=O)CCc2cc(C(C)(C)C)c(O)c(C(C)(C)C)c2)COC(=O)CCc2cc(C(C)(C)C)c(O)c(C(C)(C)C)c2)cc(C(C)(C)C)c1O | 0.0494% [at 46 µM] | – |
| CC(C)CCCCCCOC(=O)c1ccc(C(=O)OCCCCCCC(C)C)c(C(=O)OCCCCCCC(C)C)c1 | 0.0402% | – |
| COC(=O)C(C)=O | 0.0615% | – |
| O=S(=O)(O)c1ccc(O)c2ncccc12 | 5.54% | – |
| CN(C)CCCOc1nn(Cc2ccccc2)c2ccccc12 | -0.0099% [at 18.6 µM] | – |

| SMILES | fluorescence, % of triamterene | Potency |
| --- | --- | --- |
| C=CC(=O)OCCOC(=O)CCC(=O)O | -0.179% | – |
| Cc1occc1S | 0.264% | – |
| CCCCOCCOCCOCCOCCO | -0.0121% | – |
| CC(=O)/C(C)=C/C1C(C)=CCCC1(C)C (stereo not given) | 0.0236% | – |
| CCOc1ccc2[nH]cc(C(=O)NCc3ccccc3)c(=O)c2n1 | -0.468% | – |
| CN1CCN(C2=Nc3cc(Cl)ccc3Nc3ccccc32)CC1 | -0.185% [at 46 µM] | – |
| CCCC(=O)OCC | -0.212% | – |
| C=CC[N+]1([C@H]2C[C@H]3[C@@H]4CC[C@H]5C[C@H](OC(C)=O)[C@@H](N6CCCCC6)C[C@]5(C)[C@H]4CC[C@]3(C)[C@H]2OC(=O)CC)CCCCC1 | 0.232% [at 46 µM] | – |
| C=CCCCCCC | -0.156% | – |
| NC(=S)N/N=C/c1cccnc1 | -0.0469% [at 46 µM] | – |
| O=S1(=O)c2cccc3cccc(c23)N1CCCN1CCN(c2ccc(F)cc2)CC1 | 1.98% [at 46 µM] | – |
| c1ccc(CNCc2ccccc2)cc1 | 0.0235% | – |
| CCCCCCCCC(CO)CCCCCC (stereo not given) | 0.0065% | – |
| CC(C)(C)c1cc(CO)cc(C(C)(C)C)c1O | -0.103% [at 95.7 µM] | – |
| CC(C)CCCC(C)CCO (stereo not given) | -0.278% | – |
| NC1CCN(c2nc3c(cc2F)c(=O)c(C(=O)O)cn3-c2ccc(F)cc2F)C1 (stereo not given) | 0.188% [at 46 µM] | – |
| Cc1cc(NC(=O)C(=O)O)cc(C)c1Oc1ccc(O)c2c1CCC2 | 0.2% | – |
| COCCO | 0.0013% | – |
| Cn1c(N)nc2nc[nH]c2c1=O | 0.0207% | – |
| Cc1ccc(C)o1 | -0.076% | – |
